Laboratory results published in PubChem BioAssay (NCI).
The panel holds about 79,000 compounds, 15% with a hit somewhere; the sample as a whole holds those more often. A number with no mark means an inactive call. Active and inactive are the calls of the source. Cut-off read from the data, not from the text of the source: active = growth inhibition above about 70%; inactive = the rest.

Assay: NCI Yeast Anticancer Drug Screen. Data for the mlh1 rad18 strain (AID 175)
Conditions: S. cerevisiae mlh1 rad18 strain growth inhibition; at 50.0 µM (retest, dose inferred, filed as 5.0); stronger effect = higher value
Procedure, shortened: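 A repair-deficient yeast strain is exposed to test compound, and growth is scored relative to vehicle-treated controls.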

Compound	growth inhibition
O=C(Nc1ccc(Cl)cc1)NS(=O)(=O)c1c(-c2ccccc2)oc2ccccc2c1=O	98% (active)
Cc1cc(CN(Cc2ccccc2)Cc2nc3ccccc3[nH]2)c(O)c(CN(Cc2nc3ccccc3[nH]2)Cc2nc3ccccc3[nH]2)c1	79% (active)
COC1=CC2=CCC3C(CCC4(C)C(C(C)=O)CCC34)C2(C)CC1 (configuration not stated)	-2%
OC(C1CCCCN1)C1CC(c2ccccc2)Nc2c(Cl)cc(Cl)cc21 (configuration not stated)	99% (active)
CN(C)C1=C(Cl)C(=O)c2ccccc2C1=O	87% (active)
CCCCCNC(=O)C1C(=O)N(CCCCC)C(=O)/C1=N\N (configuration not stated)	-4%
O=C(Nc1ccc(Cl)cc1)OCCOCCOC(=O)Nc1ccc(Cl)cc1	96% (active)
CCCC(CC)c1c(O)c(O)c(C(CC)CCC)c(C(CC)CCC)c1C(CC)CCC (configuration not stated)	87% (active)
Cc1ccc(NC(=S)SCc2ccc3c(c2)OCO3)cc1Cl	97% (active)
CN(C)CCCNc1ccc(O)c2c1C(=O)c1ccccc1C2=O	99% (active)
CC1=C(C(=O)Nc2ccc(Cl)c(Cl)c2)C(c2ccco2)C(C(=O)Nc2ccc(Cl)c(Cl)c2)=C(C)N1	36%
Cc1ccccc1NC(=O)CSC(N)=O	29%
Cc1[nH]c2ccccc2c1C(C)CC(O)c1ccccc1 (configuration not stated)	88% (active)
Cn1c(=O)ccc2cc(C(=O)c3ccccc3)ccc21	45%
c1ccc2c(c1)N=c1ccccc1=P21c2ccccc2Nc2ccccc21	99% (active)
Nc1[nH]cnc(=S)c1NC=O	-3%
COC(=O)CCC(=O)c1ccc2c(c1)CC1(Cc3ccccc3C1)C2	30%
CCC[CH2][Sn]([CH2]CCC)([O]C(=O)c1cc(F)cc(F)c1)[O][Sn]([CH2]CCC)([CH2]CCC)[O]C(=O)c1cc(F)cc(F)c1	96% (active)
CCOC(=O)CSC(=S)Nc1ccc(Cl)cc1	98% (active)
CC1(C)CC(=O)C(C(c2ccc3c(c2)OCO3)N2CCOCC2)C(=O)C1 (configuration not stated)	-27%
COC(=O)c1c(C)cccc1C(=O)c1c(C)cc(C)cc1C	85% (active)
C=C1C(=O)OC2CC3(C)CC(O)C(O)C(=C)C3CC12 (configuration not stated)	9%
CCOC(=O)C1=C(N)N(S(=O)(=O)c2ccc(C)cc2)CCC(C(=O)OC)=C1	-3%

Same assay, conditions: S. cerevisiae mlh1 rad18 strain growth inhibition; at 50.0 µM; stronger effect = higher value

Compound	growth inhibition
Cc1cc(O)c(C(=O)/C=C/c2cccnc2)c(=O)[nH]1	93% (active)
Oc1ccccc1C(=NNc1ccccc1)c1ccccc1O	90.9% (active)
Cn1c(=S)c2[nH]c(SCCN3CCCCC3)nc2n(C)c1=O	98.5% (active)
Cc1cc(=O)n(-c2cc3cccccc-3n2)[nH]1	96.2% (active)
CC(=O)OCC1OC(n2c(O)c(N=NC(N)=S)c3ccc([N+](=O)[O-])cc32)C(OC(C)=O)C1OC(C)=O (configuration not stated)	61.3%
COC(=O)NNc1c([N+](=O)[O-])cnn(-c2ccccc2)c1=O	-8.15%
CC(=O)N(C1=C(Cl)C(=O)c2ccccc2C1=O)c1ccc(F)cc1	99.4% (active)
COC(=O)CC1c2cc(OC)c3cccc(OC)c3c2CCC1(C)C(=O)OC (configuration not stated)	13.7%
CC[n+]1c(/C=C/c2ccc(N(C)C)cc2)ccc2ccccc21	98.5% (active)
COc1ccc(SC2=C(N(C)C)C(=O)c3ccccc3C2=O)cc1	84.5% (active)
C1=C(c2ccccc2)C(=Nc2ccccc2)SC1=Nc1ccccc1	99.5% (active)
Cc1c(O)c(Br)c(Br)c(Br)c1Br	94.1% (active)
CC1(C)OC(C(COC(=O)c2ccc([N+](=O)[O-])cc2)OS(=O)(=O)c2ccc([N+](=O)[O-])cc2)C(C(SCc2ccccc2)SCc2ccccc2)O1 (configuration not stated)	67%
Cc1cccc(Cc2ccc(Cl)cc2)c1O	99% (active)
C=C(CN(C)C)C(=O)c1ccccc1[N+](=O)[O-]	66.8%
CCCCN(CCCC)CC(O)c1cc(-c2ccc(Cl)cc2)nc2c(C)cccc12 (configuration not stated)	95.9% (active)
O=C(Nc1ccc(Cl)cc1)NS(=O)(=O)c1c(-c2ccccc2)oc2ccccc2c1=O	95.3% (active)
Cc1cc(CN(Cc2ccccc2)Cc2nc3ccccc3[nH]2)c(O)c(CN(Cc2nc3ccccc3[nH]2)Cc2nc3ccccc3[nH]2)c1	93.3% (active)
COC1=CC2=CCC3C(CCC4(C)C(C(C)=O)CCC34)C2(C)CC1 (configuration not stated)	51.1%
OC(C1CCCCN1)C1CC(c2ccccc2)Nc2c(Cl)cc(Cl)cc21 (configuration not stated)	99.4% (active)

Compound	growth inhibition
CN(C)C1=C(Cl)C(=O)c2ccccc2C1=O	42.4%
CCCCCNC(=O)C1C(=O)N(CCCCC)C(=O)/C1=N\N (configuration not stated)	-13.5%
O=C(Nc1ccc(Cl)cc1)OCCOCCOC(=O)Nc1ccc(Cl)cc1	98% (active)
CCCC(CC)c1c(O)c(O)c(C(CC)CCC)c(C(CC)CCC)c1C(CC)CCC (configuration not stated)	96% (active)
Cc1ccc(NC(=S)SCc2ccc3c(c2)OCO3)cc1Cl	99.2% (active)
CN(C)CCCNc1ccc(O)c2c1C(=O)c1ccccc1C2=O	89.6% (active)
CC1=C(C(=O)Nc2ccc(Cl)c(Cl)c2)C(c2ccco2)C(C(=O)Nc2ccc(Cl)c(Cl)c2)=C(C)N1	87.6% (active)
Cc1ccccc1NC(=O)CSC(N)=O	83% (active)
Cc1[nH]c2ccccc2c1C(C)CC(O)c1ccccc1 (configuration not stated)	95.2% (active)
Cn1c(=O)ccc2cc(C(=O)c3ccccc3)ccc21	65.7%
c1ccc2c(c1)N=c1ccccc1=P21c2ccccc2Nc2ccccc21	83.2% (active)
Nc1[nH]cnc(=S)c1NC=O	-1.9%
COC(=O)CCC(=O)c1ccc2c(c1)CC1(Cc3ccccc3C1)C2	12.1%
CCC[CH2][Sn]([CH2]CCC)([O]C(=O)c1cc(F)cc(F)c1)[O][Sn]([CH2]CCC)([CH2]CCC)[O]C(=O)c1cc(F)cc(F)c1	87.7% (active)
CCOC(=O)CSC(=S)Nc1ccc(Cl)cc1	93.7% (active)
CC1(C)CC(=O)C(C(c2ccc3c(c2)OCO3)N2CCOCC2)C(=O)C1 (configuration not stated)	99.1% (active)
COC(=O)c1c(C)cccc1C(=O)c1c(C)cc(C)cc1C	91.8% (active)
C=C1C(=O)OC2CC3(C)CC(O)C(O)C(=C)C3CC12 (configuration not stated)	92.2% (active)
CCOC(=O)C1=C(N)N(S(=O)(=O)c2ccc(C)cc2)CCC(C(=O)OC)=C1	56.1%
